Data: PubChem BioAssay AID1345085 (National Center for Advancing Translational Sciences (NCATS), 2018)
Records with an inconclusive call do not appear. Values without a mark were called inactive. Calls of active or inactive are those of the source. The call rests on the fitted dose curve; in most records, active means well fitted cell-killing curve with a large enough effect; inconclusive means small, poorly fitted or top-dose-only effect, or effect the other way; inactive means no such curve, though single readings can be large or run the other way. *1 amine or outer side, *2 acyl side, *3 side chain or, on linkers, in order; H or OH if unused. Where a SMILES comes first, the peptide text is derived from it. Bridges are numbered along the chain shown (N, C = ends). Roman numbers before positions name the chains, in order. [ ]: non-standard residue; d: D form. Actinocin(9to1) = Cc1c2oc3c(C)ccc(C(=O)[*:1])c3nc-2c(C(=O)[*:2])c(N)c1=O; NMeV = CN[C@H](C(=O)O)C(C)C; Sar = CNCC(=O)O

tested on: CAOV3; assay: Confirmatory qHTS for gynecologic anti-cancer compounds from libraries of approved drugs and bioactive compounds; conditions: gynecologic cancer cell panel viability, ATPlite luminescence, 48 h; series mostly up to 57.6 µM; activity change, negative = viability loss: at the top concentration; further: nearly all actives have a fitted effect of over 55% in size
How it was run: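 Cells (1,000/well) were plated, left 16 h at 37 C/5% CO2, then given compound at 11 concentrations (1:3) from 57.5 uM to 0.977 nM for 48 h. ATPlite luminescence after 15 min at room temperature gave IC50 values.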
On the % scale 0 is the no-effect control and ±100 the full control effect; potency means the concentration at half of the fitted maximal effect.

| SMILES | Potency | activity change, negative = viability loss |
| --- | --- | --- |
| NS(=O)(=O)OC[C@@H]1C[C@@H](n2ccc3c(N[C@H]4CCc5ccccc54)ncnc32)C[C@@H]1O | 3060 nM (active) |  |
| COc1cc2c(c(OC)c1OC)-c1ccc(OC)c(=O)cc1[C@@H](NC(C)=O)CC2 |  | 0.285% [at 486 µM] |
| CC[C@@]1(O)C(=O)OCc2c1cc1n(c2=O)Cc2cc3c(CN(C)C)c(O)ccc3nc2-1 | 544 nM (active) |  |
| Cc1c2oc3c(C)ccc(C(=O)N[C@@H]4C(=O)N[C@H](C(C)C)C(=O)N5CCC[C@H]5C(=O)N(C)CC(=O)N(C)[C@@H](C(C)C)C(=O)O[C@@H]4C)c3nc-2c(C(=O)N[C@@H]2C(=O)N[C@H](C(C)C)C(=O)N3CCC[C@H]3C(=O)N(C)CC(=O)N(C)[C@@H](C(C)C)C(=O)O[C@@H]2C)c(N)c1=O (I: T[dV]P[Sar][NMeV] / II: T[dV]P[Sar][NMeV]; ester I:1-I:C, II:1-II:C; linker I:N-II:N via Actinocin(9to1)) | 344 nM (active) |  |
| Cc1nc(Nc2n[nH]c3c2CN(C(=O)NC(CN(C)C)c2ccccc2)C3(C)C)c2sccc2n1 (centres undefined) | 306 nM (active) |  |
| CCCCN(CCCC)CC(O)c1cc(Cl)cc2c1-c1ccc(Cl)cc1/C2=C/c1ccc(Cl)cc1 (centres undefined) |  | -11.5% |
| CNC1CCC(N(Cc2cccc(-c3ccncc3)c2)C(=O)c2sc3ccccc3c2Cl)CC1 (centres undefined) | 27300 nM (active) |  |
| c1nc2nc(Nc3ccc(N4CCOCC4)cc3)nc(NC3CCCCC3)c2[nH]1 | 4730 nM (active) |  |
| CC(C)C[C@H](NC(=O)[C@@H](NC(=O)c1cccc(-c2ccccc2)n1)[C@@H](C)O)B(O)O | 172 nM (active) |  |
